High-throughput results as filed in PubChem BioAssay.
Compounds with a hit are over-represented: about 1.2% of the library has one in this group of screens.
PolyA inhibitor = blocks polyadenylation in yeast reporter cells. S. cerevisiae SKY197-pL101 polyadenylation reporter, beta-gal luminescence; efflux-impaired pdr1/pdr3 knockout yeast; score 100 = 6 SD above DMSO. activity score, % at 12 µM. 300,000 tested, 0.02% active. AID 1875;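 active means lowest replicate activity score at least 50, where 100 means six control SD above control mean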;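 further: yeast exposed to compound for 9 h at 30 °C; higher score means more reporter readthrough which indicates perturbed polyadenylation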
A3G deaminase = inhibitors of human APOBEC3G DNA deaminase; Q9HC16; recombinant A3G, ssDNA deamination FAM/TAMRA fluorescence; inhibition, % at 20 µM; 330,000 tested, 0.28% active;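 active means inhibition of at least 40% at 20 µM, with no more than 30% in the related APOBEC3A deaminase screen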;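 further: plate controls were DMSO wells with A3G for no effect and wells lacking A3G enzyme for full effect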
Target sequence (Q9HC16 whole entry, looked up): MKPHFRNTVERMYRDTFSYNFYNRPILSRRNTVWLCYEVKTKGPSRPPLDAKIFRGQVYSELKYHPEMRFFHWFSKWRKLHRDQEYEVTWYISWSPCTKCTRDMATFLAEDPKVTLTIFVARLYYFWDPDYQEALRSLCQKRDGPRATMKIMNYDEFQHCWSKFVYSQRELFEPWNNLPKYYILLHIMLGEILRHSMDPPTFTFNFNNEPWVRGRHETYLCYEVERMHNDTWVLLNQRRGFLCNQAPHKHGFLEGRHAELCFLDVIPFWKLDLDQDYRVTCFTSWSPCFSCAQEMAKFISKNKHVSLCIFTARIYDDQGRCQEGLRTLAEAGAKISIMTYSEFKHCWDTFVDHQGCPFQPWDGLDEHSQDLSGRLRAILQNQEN
A3A deaminase = human APOBEC3A DNA deaminase inhibition; P31941; recombinant A3A, FAM/TAMRA ssDNA deamination fluorescence; inhibition, % at 20 µM; 330,000 tested, 0.41% active; AID 493011;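 active means at least 40% inhibition at 20 µM here, with at most 30% in a related deaminase screen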;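 further: plate controls were A3A with DMSO for no effect and wells lacking A3A enzyme for full effect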
NALP1 inh = inhibitors of NALP1 inflammasome in yeast; S. cerevisiae NALP1/ASC/caspase-1 growth, X-gal OD620, 72 h; inhibition, % at 10 µM; 280,000 tested, 0.61% active; in the data active means inhibition mostly above about 24%, no sharp cut-off; inactive means mostly below about 32%
The depositor's hits bear a star; x = no result given.

SMILES | PolyA inhibitor | A3G deaminase | A3A deaminase | NALP1 inh
CCOC(=O)c1ccc(N2Cc3ccccc3C2=N)cc1 | -4.6 | -2.9 | -1.5 | 39.5*
O=C(CCc1nc2ccccc2[nH]c1=O)OCC(=O)c1cccc2ccccc12 | x | x | x | 36.1*
CCN(C(=O)CCNC(=O)Cn1cnc2ccccc2c1=O)c1ccccc1F | 9.6 | 3.0 | -0.4 | 25.8
CCC(c1nnnn1C(C)(C)CC)N(CCCO)Cc1cc2cc(C)cc(C)c2[nH]c1=O (stereo not given) | 3.8 | x | x | 34.6*
CSc1nn(-c2ccc(C(=O)OC(C(=O)NC(N)=O)C(C)C)cc2)c(=S)s1 (stereo not given) | -2.7 | -4.8 | -1.0 | 38.3*
Cc1ccc(NC(=O)/C=C\C(=O)NCC(=O)O)cc1C | -1.4 | 6.3 | 2.1 | 56.9*
CCOC(=O)c1ccc(N2Cc3ccccc3C2=NC(=O)c2ccncc2)cc1 | x | x | x | 9.1
CN1/C(=C/C(=O)CSc2ccccc2C(=O)O)C(C)(C)c2ccccc21 | -0.3 | 1.0 | -0.9 | 44.9*
O=C(COC(=O)Cn1cnc2ccccc21)Nc1ccc2c(c1)C(=O)c1ccccc1C2=O | -7.9 | -0.8 | 4.3 | 50.4*
Cc1ccc(-c2nn(-c3ccc(F)cc3)cc2C(=O)N(C)CC(=O)Nc2ccc(N3CCOCC3)cc2)cc1 | 13.1 | -8.9 | 5.7 | x
COc1ccc(C2=CC3=C(Br)C(=O)C(C)(OC(=O)C4CCCC4)C(=O)C3=CO2)cc1 (stereo not given) | 26.3 | 1.0 | 13.5 | 4.7
Cc1ccc2c(=O)cc(C(F)F)oc2c1 | -4.2 | -8.9 | -6.9 | 40.7*
COc1ccc(S(=O)(=O)N(C)Cc2cccs2)cc1Br | -16.9 | -6.5 | 1.1 | 41.0*
C=CCN1C(=O)c2oc3ccccc3c(=O)c2C1c1ccc(O)c(OC)c1 (stereo not given) | -14.7 | -7.9 | -5.5 | 37.6*
Cc1c2c(nc3ccccc13)CCC(C)C2 (stereo not given) | 0.0 | -2.0 | -2.4 | 36.4*
CCN1CCN(CCCNC(=O)Cn2cc3c(n2)CCCC3)CC1 | 8.8 | 2.9 | 3.8 | 43.8*
O=C1/C(=C\c2ccco2)SC(=S)N1c1ccc(O)cc1 | -6.0 | 5.3 | 27.4 | 75.6*
CCOC(=O)C(C(=O)OCC)c1c([N+](=O)[O-])c(=O)n2c3c(cccc13)CCC2 | 4.9 | -5.7 | -1.2 | 1.4
CCN(CC)S(=O)(=O)c1ccc(C(=O)NCC2(N3CCOCC3)CCCCC2)cc1 | x | -2.4 | -0.1 | x
NC(=O)NC(=O)Nc1ccccc1Cl | -11.3 | -5.6 | -5.0 | 18.1
O=C(NCc1ccccc1Cl)C(=O)NCC(c1ccco1)N1CCOCC1 (stereo not given) | -7.2 | 2.4 | -1.5 | -0.4
CCOc1cc(C2/C(=C(\O)c3cc(C)ccc3C)C(=O)C(=O)N2CCN(C)C)ccc1O (stereo not given) | -14.2 | -5.2 | -2.2 | 40.3*
O=[N+]([O-])c1ccc(-c2ccn[nH]2)o1 | 17.5 | -5.3 | -3.1 | 66.9*
CCOC(=O)c1cnc2c(C(=O)OCC)cnn2c1N | -0.1 | -5.8 | -0.4 | 38.2*
CC(NC(=O)c1ccccc1)c1ccc(Br)cc1 (stereo not given) | 23.6 | -0.1 | 5.5 | 20.4
SMILES | PolyA inhibitor | A3G deaminase | A3A deaminase | NALP1 inh
CCCCCCCCCCCCCCCCn1cc[n+](CC(C)=O)c1 | x | x | x | 77.9*
COc1ccc(N2CCN(C(=O)CCCCCn3c(=O)[nH]c4ccsc4c3=O)CC2)cc1 | 7.2 | -6.2 | -3.9 | -4.2
CCN1CCCC1CN(Cc1cc2ccc(C)cc2[nH]c1=O)C(=S)Nc1ccccc1C(=O)OC (stereo not given) | -7.9 | -2.1 | 0.6 | 37.0*
O=C(CN1C(=O)NC(Cc2c[nH]c3ccccc23)C1=O)NC1CCCCC1 (stereo not given) | x | -6.4 | -4.3 | x
c1ccc(-c2nc(-c3cccnc3)n[nH]2)cc1 | 19.8 | -8.7 | -1.8 | 27.0
Cc1ccc(NC(=O)c2c(-c3ccccc3Cl)noc2C)nc1 | 12.1 | -3.6 | -4.2 | 13.5
CN1CCN(C(=O)C2=C[C@@H](C3CCCCC3)C[C@@H](OCc3ccc(CO)cc3)O2)CC1 | 20.0 | -14.0 | -1.8 | 24.3*
Cc1cc(OCCCCCn2ccnc2)cc(C)c1Cl | 1.7 | -5.0 | -4.2 | 26.0*
COCCNC(=O)C(NC(=O)C1CCCCC1)C12CC3CC(CC(C3)C1)C2 (stereo not given) | 15.5 | -7.5 | -3.2 | 20.3
CN(C)C(=O)CSc1nc2cc(S(=O)(=O)N3CCOCC3)ccc2o1 | x | 22.7 | -0.6 | x
COC(=O)CCC(=O)N1CN2CN(C(=O)CCC(=O)OC)CC([N+](=O)[O-])(C2)C1 | 16.2 | -4.7 | 4.3 | 9.4
O=C(Nc1ccc(F)cc1)N1CCN(C(=O)C2CCCO2)CC1 (stereo not given) | -15.3 | -1.8 | 2.8 | 34.0*
O=C1C=C(c2ccccc2)OC(c2ccccc2)O1 (stereo not given) | -13.2 | -2.3 | 2.1 | 40.7*
CC1(C)Cc2nc3sc4c(NCCO)ncnc4c3cc2CS1 | 1.9 | -5.1 | -3.2 | 30.6*
COc1ccccc1NC(=O)C1CCN(c2ncccn2)CC1 | 6.7 | -3.2 | 0.8 | 25.2*
CCCc1nn(C)c2c(=O)[nH]c(-c3cc(S(=O)(=O)N(CCO)CCO)ccc3OCC)nc12 | -7.0 | 1.6 | 5.6 | 29.5*
CC1CC(C)CN(S(=O)(=O)CC23CCC(CC2=O)C3(C)C)C1 (stereo not given) | -14.5 | 1.7 | -5.0 | -13.5
CN1/C(=C\C(=O)CSc2cccc[n+]2[O-])C(C)(C)c2ccccc21 | -21.5 | 25.5 | 18.0 | -2.5
CN1CC(=O)N/C1=N\C(=O)Nc1ccc(O)cc1 | -19.7 | -2.2 | -1.9 | 21.0
